The panel holds about 83,000 compounds, 20% with a hit somewhere; the sample as a whole holds those more often.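 A percent growth of 40 corresponds to 60% growth inhibition; 0 means no net growth; -100 means all cells died. Active threshold: below 10.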 A number with no mark means an inactive call. Active and inactive are the calls of the source.
Assays:
Assay in all cases: NCI-60 one-dose screen, 48 h (100 = growth as untreated, 0 = no growth, -100 = all killed)
Conditions in all cases: 10 µM unless noted
BT-549 breast = tested on: BT-549 breast
MDA-MB-435 melanoma = tested on: MDA-MB-435 melanoma
SW-620 colon = tested on: SW-620 colon
MCF7 breast = tested on: MCF7 breast
HCT-116 colon = tested on: HCT-116 colon
HCC-2998 colon = tested on: HCC-2998 colon
KM12 colon = tested on: KM12 colon

CCOc1cc(-c2ccc[nH]2)[nH]c1/C=C1\N=C(C)C(C(=O)OC)=C1C
growth (BT-549 breast): -43.3% (active) | growth (MDA-MB-435 melanoma): -70.8% (active) | growth (SW-620 colon): -72.9% (active) | growth (MCF7 breast): -91.3% (active) | growth (HCT-116 colon): -60.2% (active) | growth (HCC-2998 colon): -87% (active) | growth (KM12 colon): -85.3% (active)

O=[N+]([O-])c1ccc2c(c1)S(=O)c1cc([N+](=O)[O-])ccc1N2
growth (BT-549 breast): 102% | growth (MDA-MB-435 melanoma): 106% | growth (SW-620 colon): 95.8% | growth (MCF7 breast): 99.2% | growth (HCT-116 colon): 94% | growth (HCC-2998 colon): 104% | growth (KM12 colon): 102%

CN(CC(=O)N(Cc1ccc(C2CCCCC2)cc1)c1ccc(C(=O)O)cc1)S(=O)(=O)c1c(F)c(F)c(F)c(F)c1F
growth (BT-549 breast): 75.4% | growth (MDA-MB-435 melanoma): 68.3% | growth (SW-620 colon): -67% (active) | growth (MCF7 breast): 10.6% | growth (HCT-116 colon): 5.63% (active) | growth (HCC-2998 colon): -62.9% (active) | growth (KM12 colon): 90%

CC(C)c1ccc(C(=O)Nc2sc3c(CN(C)C)c(O)ccc3c2C(N)=O)cc1
growth (BT-549 breast): 64.4% | growth (MDA-MB-435 melanoma): 63% | growth (SW-620 colon): -37.8% (active) | growth (MCF7 breast): -16.2% (active) | growth (HCT-116 colon): -46.5% (active) | growth (HCC-2998 colon): -54.6% (active) | growth (KM12 colon): 6.38% (active)

O=[P@@]1(c2ccccc2)O[C@H](COCc2ccccc2)[C@@H](OCc2ccccc2)[C@H](OCc2ccccc2)[C@H]1NCc1ccccc1
growth (BT-549 breast): 4.37% (active) | growth (MDA-MB-435 melanoma): 9.72% (active) | growth (SW-620 colon): 21.6% | growth (MCF7 breast): 9.59% (active) | growth (HCT-116 colon): 8.21% (active) | growth (HCC-2998 colon): 38.8% | growth (KM12 colon): 15.3%

Cc1cc(C)c2c(c1)N1OC(C2)C[C@H]1/C=C/c1ccccc1 (stereo partly drawn)
growth (BT-549 breast): 105% | growth (MDA-MB-435 melanoma): 87.2% | growth (SW-620 colon): 108% | growth (MCF7 breast): 88% | growth (HCT-116 colon): 84.6% | growth (HCC-2998 colon): 98.2% | growth (KM12 colon): 107%

N#CCCCCCn1c2ccccc2c2c3c(c4c5ccccc5[nH]c4c21)C(=O)N(O)C3=O
growth (BT-549 breast): 16.1% | growth (MDA-MB-435 melanoma): 14.3% | growth (SW-620 colon): 12.5% | growth (MCF7 breast): 6.24% (active) | growth (HCT-116 colon): -33.3% (active) | growth (HCC-2998 colon): 1.36% (active) | growth (KM12 colon): 4.16% (active)

Cc1cc(CC(=O)O)n(C)c1C(=O)c1ccc(Cl)cc1
growth (BT-549 breast): 101% | growth (MDA-MB-435 melanoma): 106% | growth (SW-620 colon): 103% | growth (MCF7 breast): 120% | growth (HCT-116 colon): 102% | growth (HCC-2998 colon): 108% | growth (KM12 colon): 105%

CC(=O)Oc1ccc(C23c4ccccc4C2(OC(C)=O)c2cc(OC(C)=O)ccc23)cc1 (stereo not drawn)
growth (BT-549 breast): 106% | growth (MDA-MB-435 melanoma): 97.9% | growth (SW-620 colon): 80.3% | growth (MCF7 breast): 49.5% | growth (HCT-116 colon): 61.6% | growth (HCC-2998 colon): 59.2% | growth (KM12 colon): 46.2%

Cc1cc(C(=O)O)c(C)cc1C(=O)O
growth (BT-549 breast): 103% | growth (MDA-MB-435 melanoma): 113% | growth (SW-620 colon): 114% | growth (MCF7 breast): 96% | growth (HCT-116 colon): 105% | growth (HCC-2998 colon): 95.1% | growth (KM12 colon): 113%

C[n+]1ccc(C#N)c2ccccc21
growth (BT-549 breast): 102% | growth (MDA-MB-435 melanoma): 95.8% | growth (SW-620 colon): 90.6% | growth (MCF7 breast): 87.5% | growth (HCT-116 colon): 80% | growth (HCC-2998 colon): 114% | growth (KM12 colon): 100%

COc1ccc(-c2cc(Cc3cccs3)c(=O)n(Cn3ccc4ccccc43)n2)cc1
growth (BT-549 breast): 116% | growth (MDA-MB-435 melanoma): 90.8% | growth (SW-620 colon): 114% | growth (MCF7 breast): 95.2% | growth (HCT-116 colon): 106% | growth (HCC-2998 colon): 107% | growth (KM12 colon): 110%

COc1cccc(C2C(C#N)=C(N)Oc3cc(OC)ccc32)c1 (stereo not drawn)
growth (BT-549 breast): 15.8% | growth (MDA-MB-435 melanoma): -47.7% (active) | growth (SW-620 colon): 26% | growth (MCF7 breast): 17.1% | growth (HCT-116 colon): 7.04% (active) | growth (HCC-2998 colon): 0.0782% (active) | growth (KM12 colon): 4.36% (active)

CCOc1cc(C(C)(C)C)ccc1C1=N[C@H](c2ccc(Cl)cc2)[C@H](c2ccc(Cl)cc2)N1C(=O)N1CCN(CC#Cc2cccc3c2CN([C@@H]2CCC(=O)NC2=O)C3=O)CC1
growth (BT-549 breast): 22.9% | growth (MDA-MB-435 melanoma): 33.6% | growth (SW-620 colon): 26.9% | growth (MCF7 breast): 8.49% (active) | growth (HCT-116 colon): 17.8% | growth (HCC-2998 colon): 25.3% | growth (KM12 colon): 26.3%
